For 40 compounds, growth reduction results are on record in the supplement of paper PMC12024424.

Structures can show the parent of a compound that is named as a salt.

For the experiment, the system named is Staphylococcus aureus Sa2 (MRSA, cystic fibrosis isolate). Description: growth reduction vs untreated control (OD550); higher = stronger antibacterial activity. Conditions: 0.1 mM; 24 h. How it is done:
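Single-dose screen of the MedChem Express Drug Repurposing Library (0.1 mM, 1% DMSO) against planktonic MRSA S. aureus Sa2 (CF isolate) in TSB in 96-well plates, 37 °C aerobic, 24 h. Assays were run in triplicate and repeated twice.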
As to `NC(=O)[C@@H]1CC[C@@H]2CN1C(=O)N2OS(=O)(=O)O` [Avibactam (sodium)], the growth reduction was 96.6%. The same measure for `CC(=O)OCC(=O)[C@@]1(O)CC[C@H]2[C@@H]3CCC4=CC(=O)C=C[C@]4(C)[C@H]3C(=O)C[C@@]21C` [Prednisone acetate]: 97.7%. Next, `COc1cccc2c1C(=O)c1c(O)c3c(c(O)c1C2=O)C[C@@](O)(C(=O)CO)C[C@@H]3O[C@H]1C[C@H](N)[C@@H](O)[C@H](C)O1` [Epirubicin (hydrochloride)]: 95%; `O=C(O)c1ccc2c(c1)CCCC(c1ccc(Cl)cc1Cl)=C2c1ccc(O[C@H]2CCN(CCCF)C2)cc1`: 100%.

Take `CN(C(=O)CN(CCO)CC(=O)N(C)C(C)(C)Cc1ccccc1)C(C)(C)Cc1ccccc1` [Oxethazaine]: the growth reduction was found to be 100%.

In turn, `Oc1ccc2c(c1)CC[C@H](c1ccccc1)[C@@H]2c1ccc(OCCN2CCCC2)cc1` [Lasofoxifene (Tartrate)] displayed a growth reduction of 98.2%.

For `O=C(O)C1(c2ccc(-c3ccc(Cl)c(Cl)c3)c(F)c2)CC1` [Itanapraced], the growth reduction turned out to be 100%. With `O=C(O)c1ccccc1Nc1cccc(C(F)(F)F)c1` [Flufenamic acid], the growth reduction was 93.6%.

`CC(C)(C)Cn1c(N)nc2ccc(-c3[nH]c(C(C)(C)C)nc3-c3ccc(F)cc3)nc21` [Ralimetinib dimesylate]: the growth reduction came out at 100%.

Compound `C[C@]1(O)C[C@@H](c2nc(-c3ccc4ccc(-c5ccccc5)nc4c3)c3c(N)nccn32)C1` [Linsitinib] returned a growth reduction of 100%. Next, `C1CCC(C(CC2CCCCN2)C2CCCCC2)CC1` (stereo not given) [Perhexiline maleate]: 100%. The same measure for `CC1(C)CC[C@]2(NC(=O)C(C)(F)F)CC[C@]3(C)[C@H](C(=O)C=C4[C@@]5(C)C=C(C#N)C(=O)C(C)(C)[C@@H]5CC[C@]43C)[C@@H]2C1` [Omaveloxolone]: 100%; for `COc1cc(NC(C)CCCN)c2ncccc2c1` (stereo not given) [Primaquine (Diphosphate)]: 91.2%. Next, `CN1CCCN=C1/C=C/c1cccs1` [Pyrantel (pamoate)]: 91.6%; `CCOc1nc2cccc(C(=O)OC(C)OC(=O)OC3CCCCC3)c2n1Cc1ccc(-c2ccccc2-c2nn[nH]n2)cc1` (stereo not given) [Candesartan Cilexetil]: 100%; `CCOc1cc(CC(=O)N[C@@H](CC(C)C)c2ccccc2N2CCCCC2)ccc1C(=O)O` [Repaglinide]: 96.9%. Compound `CCc1oc2ccccc2c1C(=O)c1cc(Br)c(O)c(Br)c1` [Benzbromarone] came in with a growth reduction of 100%. For the compound `CSc1ccc(OCc2ncc([N+](=O)[O-])n2C)cc1` [Fexinidazole], the growth reduction amounted to 98.5%. The same measure for `COc1cc2c(Oc3ccc(NC(=O)C4(C(=O)Nc5ccc(F)cc5)CC4)cc3F)ccnc2cc1OCCCN1CCOCC1` [Foretinib]: 94.8%; for `O=C(O)c1ccc2nc(-c3cc(Cl)cc(Cl)c3)oc2c1` [Tafamidis meglumine]: 93.9%; for `O=C(Nc1ccccc1)c1ccccc1O` [Salicylanilide]: 91.4%. The same measure for `COCCNCCc1cccc(Nc2ncc3c(n2)-c2ccccc2[C@H](c2ccccc2F)C3)c1` [Derazantinib]: 100%; for `O=C(O)c1cc(-c2ccc(F)cc2F)ccc1O` [Diflunisal]: 93.6%; for `COc1cc([C@H]2C(C#N)=C(N)Oc3c2ccc(N)c3N)cc(Br)c1OC` [Crolibulin]: 98.1%. The same measure for `CCOC(=O)[C@H](CCc1ccccc1)N[C@@H](C)C(=O)N1[C@H](C(=O)O)C[C@@H]2CCC[C@@H]21` [Ramipril]: 92.1%; for `O=C(NC1CCN(CCCCC2(C(=O)NCC(F)(F)F)c3ccccc3-c3ccccc32)CC1)c1ccccc1-c1ccc(C(F)(F)F)cc1` [Lomitapide]: 100%; for `COCc1c(C(C)C)nc(C(C)C)c(/C=C/[C@@H](O)C[C@@H](O)CC(=O)O)c1-c1ccc(F)cc1` [Cerivastatin (sodium)]: 93.6%. `Oc1c(Br)cc(Br)c2cccnc12` [Broxyquinoline] came in with a growth reduction of 100%. Next, `C#C[C@]1(O)CC[C@H]2[C@@H]3CCc4cc(OC)ccc4[C@H]3CC[C@@]21C` [Mestranol]: 92.6%; `CS(=O)(=O)c1cc(F)cc2c3c(n(Cc4ccc(Cl)cc4)c12)[C@@H](CC(=O)O)CC3` [Laropiprant]: 96.1%; `C=C1CC[C@H](O)C/C1=C/C=C1\CCC[C@]2(C)[C@@H]([C@H](C)/C=C/[C@H](C)C(C)C)CC[C@@H]12` [Vitamin D2]: 100%. Next, `Cc1ccc(-n2[nH]c(C)c(N=Nc3cccc(-c4cccc(C(=O)O)c4)c3O)c2=O)cc1C` [Eltrombopag]: 96.5%. Next, `O=C(O)CNC(=O)c1c(=O)cc(CCc2ccccc2)n2[nH]cnc12` [Enarodustat]: 93.3%; `C[C@H]1O[C@@H](n2cc(F)c(=O)[nH]c2=O)[C@H](O)[C@@H]1O` [Doxifluridine]: 97.9%. The compound `CCCCc1oc2ccccc2c1C(=O)c1cc(I)c(OCCN(CC)CC)c(I)c1` [Amiodarone (hydrochloride)] gave a growth reduction of 100%. Next, `CC(C)c1cc(Oc2c(Br)cc(NC(=O)CC(=O)O)cc2Br)ccc1O` [Eprotirome]: 99.3%. Next, `COC1=C(OC)C(=O)C(CCCCCCCCCC[P+](c2ccccc2)(c2ccccc2)c2ccccc2)=C(C)C1=O` [Mitoquinone (mesylate)]: 100%; `CC(C)(C)OC(=O)N[C@H]1CCCCC/C=C\[C@@H]2C[C@@]2(C(=O)NS(=O)(=O)C2CC2)NC(=O)[C@@H]2C[C@@H](OC(=O)N3Cc4cccc(F)c4C3)CN2C1=O` [Danoprevir]: 99.9%. Next, `c1cn2cc(-c3ccc4cn[nH]c4c3)nc(Nc3ccc(N4CCOCC4)cc3)c2n1` [Entospletinib]: 100%; `Cc1cc(C2CCCCC2)n(O)c(=O)c1` [Ciclopirox (olamine)]: 99.3%.
